In PubChem BioAssay AID2685 (National Center for Advancing Translational Sciences (NCATS), 2010):
The whole screen tested about 320,000 compounds, of which about 2,100 (0.66%) were called active. Inconclusive results (about 53%) are left out. The sample holds actives, similar compounds and a random draw of the others, so the mix is not that of the screen. The call rests on the fitted dose curve; in most records, active means well fitted inhibition curve with a large enough effect in the signal ratio, with a control signal flat (not every such curve was filed as active); inconclusive means small, poorly fitted or top-dose-only effect, or effect the other way, or a change in a side signal; inactive means flat fitted curve, though single readings scatter; the % refers to the signal ratio.

Assay: qHTS Assay for Lipid Storage Modulators in Drosophila S3 Cells;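 on cell number change: cells counted by Cell Tracker Red CMTPX staining in the red channel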; on lipid storage change, negative = inhibition: on the % scale 0 is the no-effect control and ±100 the full control effect
Details: BODIPY lipid droplet fluorescence, 18-24 h, cells fed with added oleic acid; cell number change: measured here: cell count max response; series mostly up to 46.1 µM; lipid storage change, negative = inhibition: at the top concentration
Source text: NIH Molecular Libraries Probe Production Centers Network [MLPCN] NIH Chemical Genomics Center [NCGC] MLPCN Grant: 1 R03 MH085686-01 Assay Submitter (PI): Beller, Mathias; Max-Planck-Institut fur Biophysikalische Chemie NCGC Assay Overview: Storing lipids as a reservoir for energy or the anabolism of elementary metabolites is a common feature of probably all cells and is conserved from bacteria to humans. The universal cellular lipid storage organelle is the so-called lipid storage droplet (LD). Although ubiquitous, LDs share a simple structure composed of a hydrophobic core that harbors the storage lipids, which is shielded by a droplet-specific phospholipid monolayer to which proteins are attached. The current model of LD biogenesis involves an incorporation of the lipid core into the membrane leaflets of the endoplasmic reticulum (ER) followed by a subsequent budding-like maturation of a LD, which ultimately pinches off. Once released, LD volume can increase by localized lipogenesis or fusion of existing droplet. Storage lipids are re-mobilized enzymatically by lipase activity. Lipase regulation in the adipocyte is heavily studied and involves multiple components including catecholamine signaling, the LD-associated proteins Perilipin and comparative gene identification (CGI-58) and at least two lipases named hormone sensitive lipase (HSL) and adipocyte triglyceride lipase (ATGL). LD regulation outside of the adipocyte is poorly understood and only few components are known. However, there is an urgent need to learn more about ectopic fat depots as mislocalized storage of lipids, for example in the liver or muscle, is an eminent health problem associated with insulin resistance or the metabolic syndrome. We developed a laser-scanning cytometer assay to enable 1,536-well screening and combined the results of the small molecules screen with an RNAi database based on lipid storage.
Triacsin C (Sigma-Aldrich T-4540), an inhibitor of long-chain fatty acyl CoA synthetase that blocks synthesis of triglycerides, was used as a positive control for lipid under-storage. A total of 23 nL of compound solution of different concentrations were transferred to the assay plates using a Kalypsys pin tool equipped with a 1,536-pin array containing 10-nL slotted pins (FP1S10, 0.457-mm diameter, 50.8 mm long; V&P Scientific). One microliter of oleic acid (400 uM) was added, and the plate was lidded with stainless steel rubber gasket lined lids containing pinholes. […] Fluorescence was detected by excitation of the fluorophores with a 488-nm laser on an Acumen Explorer (TTP Lab Tech). The total intensity in channel 2 (500-530 nm) reflected lipid droplet accumulation. Cells were detected using channel 3 (575-640 nm) with 5-um width and 100-um depth filters. The ratio of the number of objects in PMT channel 2 over the number of objects in PMT channel 3 was also calculated. Percent activity was computed relative to an internal control (100% inhibited lipid droplet deposition due to the presence of 20 uM Triacsin C), which was added to 32 wells/plate.
Potency means the concentration at half of the fitted maximal effect.

Row | Compound | lipid storage change, negative = inhibition | cell number change [%] | outcome | Potency
1 | COc1ccc(-c2cc(C(=O)N3CCN(c4ccccc4F)CC3)c3ccccc3n2)c(OC)c1 | – | -25.7 | – | 3260 nM (active)
2 | Cc1cc(OCC(O)CNC(C)(C)C)ccc1Cl (stereo unspecified) | 0.716% (inactive) | 3.23 | – | –
3 | COc1ccccc1N=C1NC(=O)/C(=C/c2ccc(N(C)C)cc2)S1 | – | -21.8 | – | 10300 nM (active)
4 | CCCCc1c(O)nc2sccn2c1=O | 15.8% (inactive) | – | – | –
5 | Clc1ccc(Cn2ncc3c(N4CCCC4)ncnc32)cc1 | – | -16 | inactive | –
6 | COc1ccc(CN2CC(C(=O)NCCc3ccc(C)cc3)CC2=O)cc1 (stereo unspecified) | 6.44% (inactive) | 1.29 | – | –
7 | Cn1c(=O)c2c(nc(CN3CCN(C(=O)c4ccco4)CC3)n2Cc2ccccc2)n(C)c1=O | – | – | inactive | –
8 | Cc1c(CCOC(=O)C23CC4(C)CC(C)(CC(C)(C4)C2)C3)sc[n+]1CC(=O)c1ccccc1 | – | -53.8 | – | 18400 nM (active)
9 | COc1ccc2[nH]cc(CCNC(=O)C3CCCCC3)c2c1 | -9.93% (inactive) | -11.3 | – | –
10 | CCOc1ccc(NC(=S)N2CCC(c3nc4ccccc4[nH]3)CC2)cc1 | -3.34% (inactive) | 0.472 | – | –
11 | CCCCn1c(-c2ccsc2)nc2c1c(=O)[nH]c(=O)n2CCC | – | 26 | inactive | –
12 | COc1cc2c(cc1OC)C(c1cccc([N+](=O)[O-])c1)NC(=O)C2 (stereo unspecified) | 11.9% (inactive) | -2.94 | – | –
13 | N#Cc1ccc(OCC(=O)Nc2nc(-c3cccnc3)cs2)cc1 | 12.5% (inactive) | -1.13 | – | –
14 | CC(NC(=O)c1ccco1)c1nc(-c2ccc(Cl)cc2)no1 (stereo unspecified) | – | – | inactive | –
15 | COc1nc(C#N)nc(N(C)C)n1 | -8.69% (inactive) | -4.25 | – | –
16 | Cc1ccc(C)c(NC(=O)C2CCCN2S(=O)(=O)c2ccc3c(c2)n(C)c(=O)c(=O)n3C)c1 (stereo unspecified) | 1.75% (inactive) | 7.23 | – | –
17 | CCOc1cc(-c2sc(Nc3ccccc3)n[n+]2-c2ccc(F)cc2)ccc1OC | – | 8.68 | inactive | –
18 | CCOC(=O)C1CCCCN1Cc1ccc(F)c(Br)c1 (stereo unspecified) | – | -23.6 | inactive | –
19 | Cc1ccc(NC(=O)CCN2C(=O)C3C4CCC(C4)C3C2=O)cc1[N+](=O)[O-] (stereo unspecified) | 2.12% (inactive) | -0.215 | – | –
20 | O=C(O)c1ccc(CNC(=O)c2ccc(S(=O)(=O)N3CCCCC3)cc2)cc1 | 18.3% (inactive) | -13.8 | – | –
21 | COc1ccc(-n2c(-c3cccc(C)c3[N+](=O)[O-])n[nH]c2=S)cc1 | -20.3% (inactive) | 2.37 | – | –
22 | CN(C)C(=S)Nc1cccc(F)c1 | -8.92% (inactive) | 0.661 | – | –
23 | CCOc1ccc(CNc2ccc(N3CCCC3)cc2)cc1 | – | – | inactive | –
24 | COCc1cc(C)nc(SCC(=O)Nc2ccc(N3CCOCC3)cc2)c1C#N | 3.29% (inactive) | 5.82 | – | –
25 | COc1cc2c(cc1OC)C(c1ccc([N+](=O)[O-])cc1)NC(=O)C2 (stereo unspecified) | – | -4.67 | – | 6510 nM (active)
